Here are results for 38 compounds from PubChem BioAssay AID720519 (National Center for Advancing Translational Sciences (NCATS), 2013).

Each structure is given as a SMILES string. Inconclusive results are not listed. Values without a mark were called inactive. Activity calls are given as the source filed them. Calls come from the whole dose curve; as a rule, active = well fitted activation curve with a large enough effect; inconclusive = small, poorly fitted or top-dose-only effect; inactive = flat fitted curve, though single readings scatter.
Potency is the fitted concentration of half-maximal effect.

The assay is described as follows: qHTS for Inhibitors of Cell Surface uPA Generation: Confirmatory Assay for Cherry-picked Compounds. For inhibition: 0% is about no effect. As to conditions: cell surface uPA activity generation, qHTS confirmation; series mostly up to 115 µM; inhibition: at the top concentration. The essentials: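 RAW 264.7 cells at 4000/well, incubated overnight, then treated with compounds. After 24 h at 37 C, viability was read by ATPlite luminescence. An increase in signal indicates blocked uPA-dependent LF entry.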
On the technique in general: qHTS replaces the single test concentration by a dilution series.
As to `COCCOc1ccc(C(F)(F)F)cc1NC(=O)COC(=O)Cc1c[nH]c2ccccc12`, the “inhibition” value is -0.701%.

As for `CN(C)C(=S)Nc1ccc(S(=O)(=O)N2CCCCC2)cc1`, the “inhibition” value is -1.79%.

Regarding `Cc1nc(N2CCN(c3ccc(Cl)cc3)CC2)[nH]c(=O)c1C`, the “inhibition” value was 0.535%.

Regarding `CC(/C=C/C1(O)C(C)CC(O)CC1(C)C)OC1OC(CO)C(O)C(O)C1O` (stereo not drawn), the “inhibition” value was 1.24%.

For the compound `COc1ccc(C(=O)N[C@H](C(=O)NCc2cccs2)C(C)C)cc1`, the “inhibition” value is -1.65%.

Turning to `O=C(N/C(=C\c1cccc([N+](=O)[O-])c1)C(=O)N1CCOCC1)c1ccc([N+](=O)[O-])cc1`, the “inhibition” value is -0.71%.

In the case of `CC(NC(=O)NC1CCCCC1)C(c1cccs1)N1CCN(C)CC1` (stereo not drawn), the “inhibition” value is 1.87%.

In the case of `CCOc1cc(C(=O)OCC(=O)c2cc(C)n(CC3CCCO3)c2C)ccc1OCC(=O)N1CCOCC1` (stereo not drawn), the “inhibition” value was -2.56%.

Regarding `O=C(NCCc1cn2ccsc2n1)c1cccs1`, the “inhibition” value is -1.44%.

As to `COc1ccc(NC(=O)CN2C(=O)CSc3ncccc32)cc1`, the “inhibition” value was 0.189%.

Turning to `CC1(C)CC(=O)C=C(c2ccc3ccccc3c2)C1`, the “inhibition” value is -0.951%.

Regarding `O=C(O)C(Nc1nc(C(F)(F)F)nc2ccccc12)c1ccccc1` (stereo not drawn), the “inhibition” value is 0.904%.

With `CCC(C)NC(=O)c1ccc2nc(-c3ccc(OC)c(OC)c3)c(-c3ccc(OC)c(OC)c3)nc2c1` (stereo not drawn), the “inhibition” value is -3.49%.

For `CC(=O)c1ccc(N2CCN(C(=S)NCc3ccco3)CC2)cc1`, the “inhibition” value was -2.55%.

`Cn1nc(N2CCN(S(=O)(=O)c3ccccc3)CC2)c(=O)n(C)c1=O`: the “inhibition” value was -0.274%.

As for `Cc1ccc(Nc2cc(C)c3ccc(O)cc3n2)cc1C`, the Potency was 6.56 µM (active).

On to `CCCOc1ccc(S(=O)(=O)NNC(=O)c2cc3ccccc3o2)cc1`, for which the “inhibition” value was -3.45%.

`Cc1ccc(OCc2cc(C(=O)N(C)Cc3cc(C4CC4)n[nH]3)no2)cc1C`: the “inhibition” value is -3.14%.

For `O=c1ccc(S(=O)(=O)N2CCCC2)c[nH]1`, the “inhibition” value was -0.713%.

In the case of `CC1CC(C)CN(CCCNC(=O)CN2C(=O)CSc3ccc(S(=O)(=O)N4CCOCC4)cc32)C1` (stereo not drawn), the “inhibition” value is 0.198%.

As for `C/C=C/C(=O)Nc1cccc(C2=NOC3(C2)C[C@@H](C(N)=O)N(C(=O)c2cc([N+](=O)[O-])cc([N+](=O)[O-])c2C)C3)c1` (stereo partly drawn), the “inhibition” value is -2.11%.

On to `CCOc1ccc(-n2cnc3scc(-c4ccc(OC)c(OC)c4)c3c2=O)cc1`, for which the “inhibition” value was -3.77%.

For the compound `CC(=O)c1ccc(N=C2SCCCN2C(=O)C2CCCCC2)cc1`, the “inhibition” value was -2.64%.

`COC(=O)[C@H](CC(C)C)N(Cc1ccccc1)S(=O)(=O)N(Cc1ccc(OC)cc1)[C@@H](CC(C)C)C(=O)OC`: the “inhibition” value was 0.302%.

With `O=C(O)CNS(=O)(=O)c1ccc2c(c1)Cc1cc(S(=O)(=O)NCC(=O)O)ccc1-2`, the “inhibition” value was 1.16%.

Regarding `CC1CCC(NC(=O)c2nn(C)c3c2CS(=O)(=O)c2ccccc2-3)CC1` (stereo not drawn), the “inhibition” value was -2.66%.

In the case of `C=CC(=O)N1C/C(=C/c2ccccc2)C(=O)/C(=C\c2ccccc2)C1`, the Potency is 26.1 µM (active).

`COc1ccc(OC)c(N2C(=O)CC(Cc3cc(C)cc(C)c3)C2=O)c1` (stereo not drawn): the “inhibition” value is -2.59%.

On to `O=C(Cc1ccc(Cl)cc1)c1c[nH]c(C(=O)NCCCn2ccnc2)c1`, for which the “inhibition” value was 1.14%.

As for `CCNc1nc(Nc2ccc(C)c(Cl)c2)c2cnn(C)c2n1`, the “inhibition” value was -1.27%.

For the compound `OC(COc1ccc(Br)cc1)CN1CCN(c2ccccc2)CC1` (stereo not drawn), the “inhibition” value was -0.285%.

As for `CCCCn1c(N)c(N(Cc2ccccc2OC)C(=O)COc2ccc(C)cc2)c(=O)[nH]c1=O`, the “inhibition” value is -1.7%.

With `COCCOC(=O)C1=C(C)NC(=O)NC1c1cccc2ccccc12` (stereo not drawn), the “inhibition” value was 1.45%.

Consider `O=C(CN1CCOC1=O)N1CCCC(Nc2ccc(F)c(F)c2)C1` (stereo not drawn), for which the “inhibition” value is -0.931%.

Consider `COc1ccc(N(C(C)C(=O)NN=C2CCCC2)S(C)(=O)=O)cc1` (stereo not drawn), for which the “inhibition” value was -0.44%.

Consider `COc1ccccc1NNC(=O)C(O)(c1ccccc1OC)c1ccccc1OC`, for which the “inhibition” value was 1.06%.

Regarding `O=C(Nc1ccc(NC(=O)c2ccco2)c(Cl)c1)c1ccccc1`, the “inhibition” value is -0.468%.

For `COc1ccc(C(C(=O)NC2CCCC2)N(C(=O)c2ccoc2C)c2ccc(C)c(C)c2)cc1` (stereo not drawn), the “inhibition” value was -3.02%.

For orientation: inhibition means the relative decrease from the control value, in per cent.
